Reference: the supplement of paper PMC8728848
Many of the other results were omitted from the sample, so the strongest signals are more common in it than they were.

What was measured:
Experiment in all cases: glycan array binding signal (z-score within array); higher = stronger binding
Details in all cases: glycan notation: IUPAC condensed, linker removed; mutation: K176L
[1] = biological target: Fuc(a1-2)Gal(b1-4)GlcNAc(b1-3)Gal(b1-4)GlcNAc
How it was run: (§1)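 Arrays were curated from the Consortium for Functional Glycomics database, 3228 in total, and kept only where the protein sequence was available. Binding is expressed as a within-array Z-score. This score was averaged across arrays of the same protein sequence at different concentrations or buffers and across linkers, and negative values can be read as non-binding.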

[2] = biological target: Fuc(a1-2)Gal(b1-4)GlcNAc(b1-3)Gal(b1-4)GlcNAc(b1-3)Gal(b1-4)GlcNAc
How it was run: as §1

[3] = biological target: Fuc(a1-2)[Gal(a1-3)]Gal(b1-3)GlcNAc(b1-2)Man(a1-3)[Fuc(a1-2)[Gal(a1-3)]Gal(b1-3)GlcNAc(b1-2)Man(a1-6)]Man(b1-4)GlcNAc(b1-4)GlcNAc
How it was run: as §1

[4] = biological target: Fuc(a1-2)[Gal(a1-3)]Gal(b1-4)GlcNAc(b1-2)Man(a1-3)[Fuc(a1-2)[Gal(a1-3)]Gal(b1-4)GlcNAc(b1-2)Man(a1-6)]Man(b1-4)GlcNAc(b1-4)GlcNAc
How it was run: as §1

[5] = biological target: Fuc(a1-2)[GalNAc(a1-3)]Gal(b1-4)GlcNAc
How it was run: as §1

[6] = biological target: Fuc(a1-2)[GalNAc(a1-3)]Gal(b1-4)GlcNAc(b1-3)Gal(b1-4)GlcNAc(b1-3)Gal(b1-4)GlcNAc
How it was run: as §1

[7] = biological target: Fuc(a1-3)[Gal(b1-4)]GlcNAc
How it was run: as §1

[8] = biological target: Fuc(a1-3)[GalNAc(b1-4)]GlcNAc
How it was run: as §1

[9] = biological target: Gal(a1-4)Gal(b1-3)GlcNAc(b1-2)Man(a1-3)[Gal(a1-4)Gal(b1-3)GlcNAc(b1-2)Man(a1-6)]Man(b1-4)GlcNAc(b1-4)GlcNAc
How it was run: as §1

[10] = biological target: Gal(a1-4)Gal(b1-4)Glc
How it was run: as §1

[11] = biological target: Gal(b1-3)GalNAc
How it was run: as §1

[12] = biological target: Gal(b1-3)GalNAc(b1-3)Gal(a1-4)Gal(b1-4)Glc
How it was run: as §1

[13] = biological target: Gal(b1-3)GlcNAc(b1-3)Gal(b1-4)GlcNAc(b1-6)[Gal(b1-3)GlcNAc(b1-3)]Gal(b1-4)Glc
How it was run: as §1

[14] = biological target: Gal(b1-3)[Fuc(a1-4)]GlcNAc(b1-3)Gal(b1-4)[Fuc(a1-3)]GlcNAc
How it was run: as §1

[15] = biological target: Gal(b1-3)[GlcNAc(b1-6)]GalNAc
How it was run: as §1

[16] = biological target: Gal(b1-4)GalNAc(b1-3)[Fuc(a1-2)]Gal(b1-4)GlcNAc
How it was run: as §1

[17] = biological target: Gal(b1-4)GlcNAc(b1-2)Man(a1-6)[Man(a1-3)]Man(b1-4)GlcNAc(b1-4)GlcNAc
How it was run: as §1

[18] = biological target: Gal(b1-4)GlcNAc(b1-3)Gal(b1-4)Glc
How it was run: as §1

[19] = biological target: Gal(b1-4)GlcNAc(b1-3)Gal(b1-4)GlcNAc(b1-3)Gal(b1-4)GlcNAc
How it was run: as §1

[20] = biological target: Gal(b1-4)GlcNAc(b1-3)[Gal(b1-4)GlcNAc(b1-6)]GalNAc
How it was run: as §1

[21] = biological target: Gal(b1-4)GlcNAc(b1-6)[Gal(b1-3)]GalNAc
How it was run: as §1

[22] = biological target: Gal3S6S(b1-4)GlcNAc6S
How it was run: as §1

[23] = biological target: Gal6S(b1-4)Glc
How it was run: as §1

[24] = biological target: GalNAc(a1-3)GalNAc
How it was run: as §1

[25] = biological target: GlcNAc(a1-4)Gal(b1-3)GlcNAc
How it was run: as §1

[26] = biological target: GlcNAc(a1-4)Gal(b1-4)GlcNAc(b1-3)Gal(b1-4)GlcNAc(b1-3)Gal(b1-4)GlcNAc
How it was run: as §1

[27] = biological target: GlcNAc(b1-3)Gal(b1-4)Glc
How it was run: as §1

[28] = biological target: Kdn(a2-3)Gal(b1-4)[Fuc(a1-3)]GlcNAc
How it was run: as §1

[29] = biological target: Man(a1-2)Man(a1-3)Man
How it was run: as §1

[30] = biological target: Man(a1-2)Man(a1-6)[Man(a1-3)]Man(a1-6)[Man(a1-2)Man(a1-2)Man(a1-3)]Man(b1-4)GlcNAc(b1-4)GlcNAc
How it was run: as §1

[31] = biological target: Neu5Ac(a2-3)Gal(b1-3)GalNAc
How it was run: as §1

[32] = biological target: Neu5Ac(a2-3)Gal(b1-3)GlcNAc(b1-3)Gal(b1-4)GlcNAc
How it was run: as §1

[33] = biological target: Neu5Ac(a2-6)Gal(b1-4)GlcNAc(b1-2)Man(a1-3)[Gal(b1-4)GlcNAc(b1-2)Man(a1-6)]Man(b1-4)GlcNAc(b1-4)GlcNAc
How it was run: as §1

[34] = biological target: Neu5Gc(a2-3)Gal(b1-3)[Fuc(a1-4)]GlcNAc
How it was run: as §1

B1: Gal 3 (Homo sapiens), P17931 (protein)
chain: MADNFSLHDALSGSGNPNPQGWPGAWGNQPAGAGGYPGASYPGAYPGQAPPGAYPGQAPPGAYHGAPGAYPGAPAPGVYPGPPSGPGAYPSSGQPSAPGAYPATGPYGAPAGPLIVPYNLPLPGGVVPRMLITILGTVKPNANILDFQRGNDVAFHFNPRFNENNRRVIVCNTLLDNNWGREERQSVFPFESGKPFKIQVLVEPDHFKVAVNDAHLLQYNHRVKKLNEISKLGISGDIDLTSASYTMI
glycan array binding signal (z-score) [1]: 5.06 | glycan array binding signal (z-score) [2]: 5.51 | glycan array binding signal (z-score) [3]: 5.21 | glycan array binding signal (z-score) [4]: 7.87 | glycan array binding signal (z-score) [5]: 0.393 | glycan array binding signal (z-score) [6]: 5.28 | glycan array binding signal (z-score) [7]: -0.265 | glycan array binding signal (z-score) [8]: -0.262 | glycan array binding signal (z-score) [9]: -0.258 | glycan array binding signal (z-score) [10]: -0.267 | glycan array binding signal (z-score) [11]: -0.269 | glycan array binding signal (z-score) [12]: -0.262 | glycan array binding signal (z-score) [13]: 0.682 | glycan array binding signal (z-score) [14]: -0.273 | glycan array binding signal (z-score) [15]: -0.27 | glycan array binding signal (z-score) [16]: -0.267 | glycan array binding signal (z-score) [17]: -0.271 | glycan array binding signal (z-score) [18]: 1.53 | glycan array binding signal (z-score) [19]: 5.22 | glycan array binding signal (z-score) [20]: -0.256 | glycan array binding signal (z-score) [21]: -0.268 | glycan array binding signal (z-score) [22]: -0.261 | glycan array binding signal (z-score) [23]: -0.27 | glycan array binding signal (z-score) [24]: -0.27 | glycan array binding signal (z-score) [25]: -0.259 | glycan array binding signal (z-score) [26]: 5.87 | glycan array binding signal (z-score) [27]: -0.271 | glycan array binding signal (z-score) [28]: -0.27 | glycan array binding signal (z-score) [29]: -0.268 | glycan array binding signal (z-score) [30]: -0.263 | glycan array binding signal (z-score) [31]: -0.269 | glycan array binding signal (z-score) [32]: 0.372 | glycan array binding signal (z-score) [33]: -0.267 | glycan array binding signal (z-score) [34]: -0.272
